# CD11b adhes enh = CD11b/CD18-fibrinogen binding enhancement | P05107+P11215 | K562 CD11b/CD18 adhesion to fibrinogen, ATPlite luminescence | activation, % at 10 µM | 93,000 compounds, 0.07% hits | AID 1499;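 active means 10 µM primary screen giving 50% or more activity, confirmed by 40% or more on retest at that dose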
# Target sequence (P05107 whole entry, looked up, other chains not shown): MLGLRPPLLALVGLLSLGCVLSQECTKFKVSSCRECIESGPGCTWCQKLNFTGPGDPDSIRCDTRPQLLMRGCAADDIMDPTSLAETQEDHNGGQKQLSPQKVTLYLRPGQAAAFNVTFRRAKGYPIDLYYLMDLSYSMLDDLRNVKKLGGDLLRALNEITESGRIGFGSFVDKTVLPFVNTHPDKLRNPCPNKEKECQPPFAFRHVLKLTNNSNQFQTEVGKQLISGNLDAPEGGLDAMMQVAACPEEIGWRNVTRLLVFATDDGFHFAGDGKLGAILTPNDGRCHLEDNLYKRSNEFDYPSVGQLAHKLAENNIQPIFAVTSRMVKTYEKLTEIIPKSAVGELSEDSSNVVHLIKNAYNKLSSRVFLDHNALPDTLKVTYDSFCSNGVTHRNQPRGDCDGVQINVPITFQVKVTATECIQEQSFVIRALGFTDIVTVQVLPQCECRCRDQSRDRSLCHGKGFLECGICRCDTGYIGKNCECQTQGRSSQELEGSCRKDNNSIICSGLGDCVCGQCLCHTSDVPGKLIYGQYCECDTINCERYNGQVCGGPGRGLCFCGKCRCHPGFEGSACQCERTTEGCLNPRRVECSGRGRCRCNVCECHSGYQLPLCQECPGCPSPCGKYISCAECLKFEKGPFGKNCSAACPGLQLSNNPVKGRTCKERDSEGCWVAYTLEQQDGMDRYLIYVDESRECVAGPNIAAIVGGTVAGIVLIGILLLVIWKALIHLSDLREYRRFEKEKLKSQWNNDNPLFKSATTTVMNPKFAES
# CD11b adhes inh = blocks human CD11b/CD18 adhesion to fibrinogen. inhibition, % at 10 µM. 93,000 compounds, 0.54% hits. AID 1497. K562 CD11b/CD18 adhesion to fibrinogen, ATPlite luminescence; Mn2+ added to activate the integrin;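 active means primary inhibition of 50% or more at 10 µM, then 40% or more on retest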
# E coli WT exp = E. coli BW25113 growth inhibition, expanded screen; 98,000 compounds, 0.15% hits; OD600 absorbance; growth inhibition, % at 100 µM;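 active means growth inhibition above about 50% at one test dose, limit read from the data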;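 further: growth measured after 20 h incubation at 37 °C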
# Cav32 inh = blocks human Cav3.2 T-type calcium channel; O95180; Cav3.2-expressing cells, Fluo-4 calcium fluorescence FDSS; stronger effect = lower value; 100,000 compounds, 4% hits; B-score at 10 µM; AID 449739;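 active means single-dose well whose peak fluorescence ratio is a statistical outlier from its plate by either plate-standardised score or position-corrected B-score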
# The depositor's hits bear a star; nt = not tested or not shown. This excerpt belongs to a sample that is enriched for hits.
SMILES,CD11b adhes enh,CD11b adhes inh,E coli WT exp,Cav32 inh
Cc1c(Cl)cnc(NC(=O)COC(=O)CCc2nc3ccccc3s2)c1Cl,0,16,nt,nt
O=S(=O)(/C=C/c1ccccc1)Nc1ccc2c(c1)OCO2,3,-9,12,-7.4*
C=CCn1c(COc2ccc(Cl)cc2)nnc1SCC(=O)NCC(=O)OCC,-2,-13,3,2.3
CCn1c(COc2ccccc2C)nnc1SCC(=O)CC(=O)Nc1ccccc1,3,-15,16,-5*
CSc1nc(NC(C)(C)C)nc(Oc2ccc(=O)n(C)n2)n1,nt,nt,1,0.13
COc1ccc2nc(N3CCCC3)c(C#N)cc2c1,-2,-19,-2,-3.6*
c1cnc2c(C3NCCc4c3[nH]c3ccccc43)cccc2c1 (centres undefined),nt,nt,nt,-0.087
O=[N+]([O-])c1cc(C(F)(F)F)ccc1NCCNC(=S)Nc1ccc(Cl)cc1,-14,20,3,0.044
CCc1cccc(NC(=O)C2CCCC2)c1,-2,-8,1,nt
C=CCc1ccc(O)c(-c2cc(CC=C)ccc2O)c1,nt,nt,nt,-5*
O=C1c2ccccc2NC(c2ccc(Cl)cc2Cl)N1O (centres undefined),-5,-2,58*,-0.086
Cc1cc2ccccc2n1CCNC(=O)c1ccc(Br)o1,nt,nt,nt,-1.4
CC1C/C(=N\NC(=S)NCc2ccccc2)CC(C)(C)C1 (centres undefined),0,4,-9,-4.4*
Cn1c(=O)c(C(=O)CN2CCCc3ccccc32)c(N)n(Cc2ccccc2)c1=O,-3,8,-19,-4.1*
CCc1nnc(NC(=O)CSc2nnc(C3CCCCC3)n2-c2cccc(Cl)c2)s1,nt,nt,7,-4.3*
C=CCn1c(SCC(=O)Nc2ccccc2)nc2scc(-c3cccs3)c2c1=O,4,12,-17,-5.1*
CCCCn1c(=N)n(CC(=O)c2ccco2)c2ccccc21,nt,nt,8,nt
COc1ccc(NC(=S)NCCc2ccccc2)c(OC)c1,-1,-1,-7,-0.03
NCCCC[C@@H]1NC(=O)c2cc([N+](=O)[O-])cc(I)c2SC[C@@H](C(=O)NCC(N)=O)NC(=O)CNC1=O,nt,nt,nt,0.46
Cc1sc(NC(=O)c2ccco2)c(C(c2cccnc2)N2CCC(C)CC2)c1C (centres undefined),0,5,-1,-1.5
O=C(CN1CCN(Cc2ccc(Cl)cc2)C1=O)NCCCN1CCN(c2ccc(F)cc2)CC1,-4,57*,10,-1.4
Cc1ccc(S(=O)(=O)N2CCCC2c2nc3ccccc3s2)cc1 (centres undefined),nt,nt,-9,-0.61
CCCOC(=O)c1ccc(NC(=O)CCOc2ccccc2)cc1,0,-2,2,-4*
Nc1nc(CN2CCN(c3ccccc3F)CC2)nc(Nc2ccccc2)n1,1,-14,11,-1.2
CCN(CC)S(=O)(=O)c1cccc(C(=O)N[C@H](C(=O)OCC(=O)Nc2ccccc2)C(C)C)c1,2,5,-16,-9.2*
SMILES,CD11b adhes enh,CD11b adhes inh,E coli WT exp,Cav32 inh
CCOC(=O)CSc1nnc(CNc2cccc(Cl)c2)n1-c1ccccc1,1,8,11,-5.6*
CCN(CC)S(=O)(=O)c1ccc(NC(=O)CCC2CCCCC2)cc1,1,26,-6,-4.4*
COC(=O)c1c(C)oc2ccc(NS(=O)(=O)c3cccs3)cc12,-6,13,-3,-4.9*
C=CCn1c(SCC(=O)N2CCCC2)nc2scc(-c3cccs3)c2c1=O,3,0,-7,nt
CC(=O)Nc1cccc(NC(=O)CSc2ncc(-c3ccc(Cl)cc3)n2Cc2ccco2)c1,-6,73,-8,-3.8*
COC(=O)Oc1ccc(/C=N/NC(=O)CSCc2ccccc2Br)cc1OC,-6,54*,4,-1.2
CN(C(=O)Cc1ccccc1)n1cnnc1,nt,nt,nt,-0.014
CCC(C)N1C(=O)/C(=C/c2c(NCCCOC(C)C)nc3c(C)cccn3c2=O)SC1=S (centres undefined),nt,nt,-41,-5.1*
CCc1ccc(-c2nc(CN3CCC(C(=O)NCCc4ccc(OC)c(OC)c4)CC3)c(C)o2)cc1,-1,7,5,-3.3
O=C1c2ccccc2-c2onc3ccc(NCc4ccco4)c1c23,-1,9,-9,-4.1*
O=C(COc1ccccc1)Nc1nnc(-c2ccc(Cl)s2)o1,2,7,55*,-4.8*
CC(NC(=O)CCSc1nc(-c2ccco2)cc(C(F)(F)F)n1)c1ccccc1 (centres undefined),3,-3,-11,-6*
CCC(C(=O)O/N=C(\N)c1ccc(Cl)cc1)c1ccccc1 (centres undefined),-1,-7,-6,-5.6*
COC(=O)/C(=C(/F)Sc1cc(C)c(O)c(C)c1)C(F)(F)F,-7,55*,-2,-0.087
CCOC(=O)c1ccc(NC(=S)NNC(=O)C2(C)CC2(Cl)Cl)cc1 (centres undefined),nt,nt,nt,-3
CC1(C)C2CCC1(C)C(OCC[N+](C)(C)CC(=O)OC1CCCCC1)C2 (centres undefined),2,9,nt,nt
Cc1ccc(S(=O)(=O)c2c(C(=O)c3ccccc3)cnc3cc4c(cc23)OCCO4)cc1,4,1,nt,nt
C/C(=C/Cc1c(O)cc2oc(C)cc(=O)c2c1O)COC1OC(CO)C(O)C(O)C1O (centres undefined),nt,nt,nt,-0.14
COc1ccc(-c2cnc(SCC(=O)Nc3ccc4c(c3)OCO4)n2Cc2ccco2)cc1,-1,33,-19,-4.1*
CCn1c(COc2cccc3ccccc23)nnc1SCC(=O)OC1CCCCC1,2,16,-19,-5.6*
Cc1cc(NC(=O)CCNS(=O)(=O)c2cc(Br)cnc2N)ccc1Br,-4,3,0,-5*
CCN(Cc1ccccc1)C(c1ccc(C(F)(F)F)cc1)c1nnnn1C(C)(C)C (centres undefined),nt,nt,nt,-4.4*
C=CCN1C(=O)N(/C=C/C)c2cccc3cccc1c23,5,-5,4,-5*
COc1ccc(S(=O)(=O)NCCc2csc(-c3cccnc3)n2)cc1,-1,-5,2,1
CCOC(=O)C1=C(CCc2ccccc2)NC(=O)NC1c1ccc(C#N)cc1 (centres undefined),nt,nt,nt,-0.27
SMILES,CD11b adhes enh,CD11b adhes inh,E coli WT exp,Cav32 inh
CCN(CCCNC(=O)C1CCC(=O)N1Cc1ccccc1Cl)c1cccc(C)c1 (centres undefined),7,-22,2,-1.3
CCn1c(CNc2ccc(Cl)cc2)nnc1SCc1ccc(Cl)cc1,nt,nt,nt,-3.5*
CC(=O)C1=C(O)C(=O)N(c2cc(C(C)(C)C)on2)C1c1ccc(C(C)C)cc1 (centres undefined),-2,35,5,-4.2*
COc1cc(NS(=O)(=O)c2ccc(C)c(C)c2)c(OC)cc1Cl,-3,11,-12,-6.6*
C[C@@H](C(=O)N1CCN(C(=O)OC(C)(C)C)CC1)n1cc(-c2cn([C@@H](C)C(=O)N3CCN(C(=O)OC(C)(C)C)CC3)nn2)nn1,nt,nt,nt,-0.053
O=C(/C=C/c1cccs1)NC(=S)NNC(=O)Cc1cccs1,nt,nt,nt,-4.2*
Cn1c(=O)c(NCCO)c2c3c(cccc31)C(=O)c1ccccc1-2,0,-19,-5,-9*
O=C(c1ccc(Cn2c(=O)[nH]c3ccccc3c2=O)cc1)N1CCN(c2ccc(F)cc2)CC1,-2,-1,-8,-9*
CC(C)(C)n1nnnc1CN(Cc1ccc(F)cc1)Cc1ccco1,6,-4,-5,-4.7*
